# A number with no mark means an inactive call. Records with an inconclusive call do not appear. Where a call stands in place of a potency, no number is given. Activity calls are given as the source filed them. Unless noted, calls follow the shape of the dose curve; as a rule, active = well fitted curve in the direction sought with a large enough effect; inconclusive = small, poorly fitted or top-dose-only effect, or another doubt; inactive = no such curve, though single readings can be large; an effect the other way counts as inactive or inconclusive.
# Legend:
# [1] = molecular target: Atrial natriuretic peptide receptor 2 (Homo sapiens) (UniProt P20594); test: Natriuretic polypeptide receptor (hNpr2) antagonism - Pilot subtype selectivity assay (AID 1347050; calls by dose curve; also: potency is read from the fitted curve at half-maximal effect)
# Sequence of Atrial natriuretic peptide receptor 2 (Homo sapiens) (P20594 whole entry, looked up): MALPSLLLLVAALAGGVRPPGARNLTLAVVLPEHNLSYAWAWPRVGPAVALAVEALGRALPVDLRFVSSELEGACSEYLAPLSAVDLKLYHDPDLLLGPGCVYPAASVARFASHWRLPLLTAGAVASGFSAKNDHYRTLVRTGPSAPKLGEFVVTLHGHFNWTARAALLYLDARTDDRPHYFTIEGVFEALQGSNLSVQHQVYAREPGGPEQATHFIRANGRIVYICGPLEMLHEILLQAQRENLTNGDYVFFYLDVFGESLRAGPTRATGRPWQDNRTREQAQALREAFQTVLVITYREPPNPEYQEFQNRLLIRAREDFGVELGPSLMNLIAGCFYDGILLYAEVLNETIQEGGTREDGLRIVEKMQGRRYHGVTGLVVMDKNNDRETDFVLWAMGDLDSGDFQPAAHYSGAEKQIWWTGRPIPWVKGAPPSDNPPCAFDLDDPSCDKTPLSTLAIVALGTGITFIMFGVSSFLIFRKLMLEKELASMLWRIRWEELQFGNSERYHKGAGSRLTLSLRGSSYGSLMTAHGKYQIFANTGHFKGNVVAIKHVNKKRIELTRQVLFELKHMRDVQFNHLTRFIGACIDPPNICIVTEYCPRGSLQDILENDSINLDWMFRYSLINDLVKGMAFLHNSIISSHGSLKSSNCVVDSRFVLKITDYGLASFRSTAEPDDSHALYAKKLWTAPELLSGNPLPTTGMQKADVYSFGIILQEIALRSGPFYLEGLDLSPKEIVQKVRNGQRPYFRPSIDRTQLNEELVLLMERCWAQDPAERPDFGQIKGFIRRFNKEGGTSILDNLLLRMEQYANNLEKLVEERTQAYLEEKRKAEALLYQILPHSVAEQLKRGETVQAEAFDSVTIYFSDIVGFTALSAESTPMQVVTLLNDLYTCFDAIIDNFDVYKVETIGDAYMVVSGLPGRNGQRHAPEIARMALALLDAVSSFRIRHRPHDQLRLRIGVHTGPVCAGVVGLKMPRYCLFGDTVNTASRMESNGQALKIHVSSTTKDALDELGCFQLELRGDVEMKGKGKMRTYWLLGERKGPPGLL
# Summary of the method: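 Luminescence from a genetically encoded cGMP luciferase biosensor in hNpr2-expressing HEK293 cells is read before and 20 min after adding 1 nM hNppC. Test compounds, in interplate 1:5 titrations, are added 30-50 min ahead of the agonist.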
# [2] = NS1 protein of Zika virus - qHTS assay to identify small molecule inhibitors in human HEK 293 cells (AID 1347053); also: series mostly up to about 46 µM; nearly all actives have a fitted effect of over 55% in size
# Summary of the method: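 In this cell-based screen, HEK 293 cultures received compound for one hour before Zika MR766 at MOI = 0.5. NS1 was quantified 24 hours later by TR-FRET, normalized to virus-free wells and infected wells.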
# [3] = molecular target: T1, Tyrosine-protein phosphatase non-receptor type substrate 1 (Homo sapiens) + Leukocyte surface antigen CD47 (Homo sapiens) (UniProt P78324+Q08722); test: CD47-SIRPalpha protein protein interaction - LANCE assay qHTS validation (AID 1347057; active = well fitted curve in the direction sought with a large enough effect in the signal ratio, with a control signal flat, not every such curve was filed as active; the % refers to the signal ratio; also: series mostly up to about 38 µM)
# T1 sequence (P78324 whole entry, looked up, the tested form may be a part): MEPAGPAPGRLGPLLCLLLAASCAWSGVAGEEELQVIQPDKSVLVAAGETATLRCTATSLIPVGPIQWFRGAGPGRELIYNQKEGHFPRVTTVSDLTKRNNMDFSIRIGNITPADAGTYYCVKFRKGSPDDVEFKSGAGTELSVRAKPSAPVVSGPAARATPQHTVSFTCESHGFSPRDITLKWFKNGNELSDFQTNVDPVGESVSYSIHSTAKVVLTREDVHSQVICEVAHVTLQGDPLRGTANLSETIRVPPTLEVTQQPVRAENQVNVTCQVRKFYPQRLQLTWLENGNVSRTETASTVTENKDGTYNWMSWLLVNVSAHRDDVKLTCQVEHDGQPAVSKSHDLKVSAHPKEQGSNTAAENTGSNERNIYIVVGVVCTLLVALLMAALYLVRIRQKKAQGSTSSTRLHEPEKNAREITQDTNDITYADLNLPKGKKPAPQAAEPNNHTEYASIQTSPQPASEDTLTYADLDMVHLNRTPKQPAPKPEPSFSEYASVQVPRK
# T1 sequence (Q08722 whole entry, looked up, the tested form may be a part): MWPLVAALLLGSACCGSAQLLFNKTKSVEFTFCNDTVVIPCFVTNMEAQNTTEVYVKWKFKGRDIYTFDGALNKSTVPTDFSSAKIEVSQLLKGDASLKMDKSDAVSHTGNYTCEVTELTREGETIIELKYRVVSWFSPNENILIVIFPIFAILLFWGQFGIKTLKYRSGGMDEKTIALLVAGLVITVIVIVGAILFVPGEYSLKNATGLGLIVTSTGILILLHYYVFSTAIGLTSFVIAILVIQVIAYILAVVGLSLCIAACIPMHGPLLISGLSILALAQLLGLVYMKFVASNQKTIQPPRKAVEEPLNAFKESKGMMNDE
# Summary of the method: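 Inhibition of soluble CD47/SIRPalpha ectodomain association by titrated compounds, measured as 665/615 nm time-resolved FRET ratio after sequential 30 min room-temperature incubations.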
# [4] = molecular target: T1, Tyrosine-protein phosphatase non-receptor type substrate 1 (Homo sapiens) + Leukocyte surface antigen CD47 (Homo sapiens); test: CD47-SIRPalpha protein protein interaction - HTRF assay qHTS validation (AID 1347058; active = well fitted curve in the direction sought with a large enough effect in the signal ratio, not every such curve was filed as active; the % refers to the signal ratio; also: series mostly up to about 38 µM)
# Summary of the method: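 Soluble extracellular domains (6His-CD47, Avi-tag-biotinylated SIRPalpha) in PBS pH 7.4 with 0.05% IGEPAL CA-630. Compounds were preincubated 30 min at RT with CD47 and anti-His-Eu, then SIRPalpha and SAV-XL665 were added. TR-FRET 665/615 ratio.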
# [5] = molecular target: T1, Tyrosine-protein phosphatase non-receptor type substrate 1 (Homo sapiens) + Leukocyte surface antigen CD47 (Homo sapiens); test: CD47-SIRPalpha protein protein interaction - Alpha assay qHTS validation (AID 1347059);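 also: bead proximity luminescence from CD47 binding SIRPalpha after compound preincubation with SIRPalpha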
# Summary of the method: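 SIRPalpha-biotin 25 nM + cpd, 30 min RT, dark; add CD47-His 12.5 nM, 30 min; add Ni-NTA/SAV beads 10 ug/mL, 30 min; AlphaScreen. Buffer PBS pH 7.4 + 0.05% IGEPAL CA-630. Non-biotinylated SIRPalpha as control inhibitor.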
# [6] = molecular target: Parathyroid hormone/parathyroid hormone-related peptide receptor (Homo sapiens) (UniProt Q03431); test: qHTS for PTHR1 Agonists: Optimization Screen against the NCGC LOPAC library (AID 1347079);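 also: GloSensor cAMP luminescence in HEK-293 GP2 cells expressing human PTHR1 with IBMX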
# Sequence of Parathyroid hormone/parathyroid hormone-related peptide receptor (Homo sapiens) (Q03431 whole entry, looked up): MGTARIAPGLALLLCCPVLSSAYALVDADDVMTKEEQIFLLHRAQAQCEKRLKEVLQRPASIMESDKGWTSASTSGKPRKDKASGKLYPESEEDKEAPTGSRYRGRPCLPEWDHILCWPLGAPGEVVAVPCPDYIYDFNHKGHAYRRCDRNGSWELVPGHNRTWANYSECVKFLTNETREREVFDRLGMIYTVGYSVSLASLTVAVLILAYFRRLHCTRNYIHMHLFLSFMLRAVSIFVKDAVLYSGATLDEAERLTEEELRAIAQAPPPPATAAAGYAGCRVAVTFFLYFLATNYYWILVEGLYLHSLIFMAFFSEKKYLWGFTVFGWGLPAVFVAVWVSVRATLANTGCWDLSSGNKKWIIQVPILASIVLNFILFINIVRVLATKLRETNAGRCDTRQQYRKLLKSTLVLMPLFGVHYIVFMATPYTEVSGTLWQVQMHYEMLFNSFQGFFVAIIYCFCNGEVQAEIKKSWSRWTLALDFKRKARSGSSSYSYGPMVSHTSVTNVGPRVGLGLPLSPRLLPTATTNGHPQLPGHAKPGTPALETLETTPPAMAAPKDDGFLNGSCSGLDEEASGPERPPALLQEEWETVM
# Summary of the method: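 HEK-293 GP2 cells, PTHR1 + GloSensor cAMP; 3000 cells/well, o/n. Luciferin + IBMX 0.5mM each (stock), 1 hr 37C. Cpd titration, 1 hr 37C. Lum after 15 min RT. Ctrl M-PTH(1-15) top 10uM.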
# [7] = qHTS of pediatric cancer cell lines to identify multiple opportunities for drug repurposing: Primary screen for TC32 cells (AID 1347089); also: nearly all actives have a fitted effect of over 60% in size; also: potency is read from the fitted curve at half-maximal effect
# Summary of the method: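 A viability screen of TC32 cells was run over 48 h, with primary MIPE doses spanning 0.78 nM–46 µM and NPC doses 0.59 nM–46 µM. ATP luminescence (CellTiter-Glo) served as the read-out.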
# [8] = qHTS of pediatric cancer cell lines to identify multiple opportunities for drug repurposing: Primary screen for SJ-GBM2 cells (AID 1347091); also: potency is read from the fitted curve at half-maximal effect
# Summary of the method: (§1)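 Viability measured as metabolically active cells via CellTiter-Glo luminescence following 48 hours of compound exposure, 11-point dilutions in confirmatory testing. 500-1,000 cells/well plated 5 hours before dosing; controls were DMSO and 2.3 µM bortezomib.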
# [9] = qHTS of pediatric cancer cell lines to identify multiple opportunities for drug repurposing: Primary screen for A673 cells (AID 1347092); also: nearly all actives have a fitted effect of over 45% in size; also: potency is read from the fitted curve at half-maximal effect
# Summary of the method: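 Titration-based qHTS on A673 cells: MIPE compounds spanned 11 points (0.78 nM to 46 µM final), NPC compounds 8 points (0.59 nM to 46 µM final). Viability after 48 h was measured by ATP luminescence.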
# [10] = qHTS of pediatric cancer cell lines to identify multiple opportunities for drug repurposing: Primary screen for DAOY cells (AID 1347090); also: series mostly up to about 46 µM; nearly all actives have a fitted effect of over 55% in size
# Summary of the method: as §1
Compound,Potency [1],outcome [2],outcome [3],outcome [4],Potency [5],outcome [6],Potency [7],Potency [8],Potency [9],Potency [10],"activity change, negative = cytotoxic [7]","activity change, negative = cytotoxic [10]","activity change, negative = cytotoxic [8]","activity change, negative = cytotoxic [9]"
CC(C)(Oc1ccc(CCNC(=O)c2ccc(Cl)cc2)cc1)C(=O)O,inactive,inactive,inactive,inactive,inactive,inactive,inactive,inactive,inactive,,,,,
C#CCN(C)CCCOc1ccc(Cl)cc1Cl,inactive,inactive,inactive,inactive,inactive,inactive,inactive,inactive,inactive,,,,,
CCc1cccc(N(C)C(N)=Nc2cccc3ccccc23)c1,inactive,inactive,inactive,inactive,inactive,inactive,,inactive,,,,,,
CN(C)C(=O)Oc1cccc([N+](C)(C)C)c1,inactive,inactive,inactive,inactive,inactive,inactive,inactive,inactive,inactive,inactive,,,,
CNC1(C)C2CCC(C2)C1(C)C (centres undefined),inactive,inactive,inactive,inactive,inactive,inactive,inactive,inactive,inactive,,,,,
CC(=O)[C@@]1(O)CC[C@H]2[C@@H]3CCC4=CC(=O)CC[C@]4(C)[C@H]3CC[C@@]21C,inactive,inactive,inactive,inactive,inactive,inactive,inactive,inactive,inactive,inactive,,,,
CCN(CC)CC(=O)Nc1c(C)cccc1C,inactive,inactive,inactive,inactive,inactive,inactive,inactive,inactive,inactive,inactive,,,,
CO[C@@]1(NC(=O)CSCC#N)C(=O)N2C(C(=O)O)=C(CSc3nnnn3C)CS[C@@H]21,inactive,inactive,inactive,inactive,inactive,inactive,inactive,inactive,inactive,,,,,
CCn1ccnc1CC1COc2ccccc2O1 (centres undefined),inactive,inactive,inactive,inactive,inactive,inactive,inactive,inactive,inactive,,,,,
CCCCNc1ccc(C(=O)OCCN(C)C)cc1,inactive,inactive,inactive,inactive,inactive,inactive,inactive,inactive,inactive,,,,,
CC(N=C(NC#N)Nc1ccncc1)C(C)(C)C (centres undefined),inactive,inactive,inactive,inactive,inactive,inactive,inactive,inactive,inactive,inactive,,,,
CCCCCN(CCCCC)C(=O)C(CCC(=O)O)NC(=O)c1ccc(Cl)c(Cl)c1 (centres undefined),inactive,inactive,inactive,inactive,inactive,inactive,inactive,inactive,inactive,,,,,
CCCCCCCC/C=C\CCCCCCCC(=O)NCc1ccc(O)c(OC)c1,inactive,inactive,inactive,inactive,inactive,inactive,inactive,,2.66 µM (active),inactive,,,,
NC1=NCC2c3ccccc3Cc3ccccc3N12 (centres undefined),inactive,inactive,inactive,inactive,inactive,inactive,inactive,inactive,inactive,,,,,
CCn1cc(C(=O)O)c(=O)c2cc3c(cc21)OCO3,inactive,inactive,inactive,inactive,inactive,inactive,inactive,inactive,inactive,inactive,,,,
CNCCC(Oc1ccccc1OC)c1ccccc1 (centres undefined),inactive,inactive,inactive,inactive,inactive,inactive,inactive,inactive,inactive,,,,,
NC(N)=NC(=O)Cc1c(Cl)cccc1Cl,inactive,inactive,inactive,inactive,inactive,inactive,inactive,inactive,inactive,inactive,,,,
NC(=O)N1c2ccccc2C=Cc2ccccc21,inactive,inactive,inactive,inactive,inactive,inactive,inactive,inactive,inactive,inactive,,,,
c1cnc(N2CCN(Cc3ccc4c(c3)OCO4)CC2)nc1,inactive,inactive,inactive,inactive,inactive,inactive,inactive,inactive,inactive,inactive,,,,
COc1ccc(CN(CCN(C)C)c2ccccn2)cc1,inactive,inactive,inactive,inactive,inactive,inactive,inactive,inactive,inactive,,,,,
CCCNC(C)C(=O)Nc1ccccc1C (centres undefined),inactive,inactive,inactive,inactive,inactive,inactive,inactive,inactive,inactive,inactive,,,,
CN1C[C@H](C(=O)N[C@]2(C)O[C@@]3(O)[C@@H]4CCCN4C(=O)[C@H](Cc4ccccc4)N3C2=O)C[C@@H]2c3cccc4[nH]cc(c34)C[C@H]21,inactive,inactive,inactive,inactive,,inactive,inactive,,,,,,,
CN(C)C/C=C(/c1ccc(Br)cc1)c1cccnc1,inactive,inactive,inactive,inactive,inactive,inactive,inactive,inactive,inactive,inactive,,,,
O=C(CCNNC(=O)c1ccncc1)NCc1ccccc1,inactive,inactive,inactive,inactive,inactive,inactive,inactive,inactive,inactive,,,,,
CC1=NS(=O)(=O)c2cc(Cl)ccc2N1,inactive,inactive,inactive,,inactive,inactive,inactive,inactive,inactive,inactive,,,,

Compound,Potency [1],outcome [2],outcome [3],outcome [4],Potency [5],outcome [6],Potency [7],Potency [8],Potency [9],Potency [10],"activity change, negative = cytotoxic [7]","activity change, negative = cytotoxic [10]","activity change, negative = cytotoxic [8]","activity change, negative = cytotoxic [9]"
COc1ccc2c(c1OC)C(=O)O[C@@H]2[C@H]1c2c(cc3c(c2OC)OCO3)CCN1C,16.5 µM (active),inactive,,inactive,inactive,inactive,inactive,,,,,,,
CN(C)[C@@H]1C(=O)C(C(N)=O)=C(O)[C@@]2(O)C(=O)C3=C(O)c4c(O)ccc(Cl)c4[C@@H](O)[C@H]3C[C@@H]12,inactive,inactive,inactive,,,inactive,inactive,inactive,inactive,inactive,,,,
CC(C)COCC(CN(Cc1ccccc1)c1ccccc1)N1CCCC1 (centres undefined),inactive,inactive,inactive,,inactive,inactive,,,26.6 µM (active),,,,,
CCCCNC(=O)NS(=O)(=O)c1ccc(C)cc1,inactive,inactive,,inactive,inactive,inactive,inactive,inactive,inactive,inactive,,,,
CN(C)CCOC(=O)COc1ccc(Cl)cc1,inactive,inactive,,inactive,inactive,inactive,inactive,inactive,inactive,inactive,,,,
O=C(CCCN1CCC(O)(c2cccc(C(F)(F)F)c2)CC1)c1ccc(F)cc1,inactive,inactive,,inactive,inactive,inactive,inactive,,,inactive,,,,
CCC(=O)c1ccc2c(c1)N(CCCN(C)C)c1ccccc1S2,inactive,inactive,inactive,,inactive,inactive,inactive,,,,,,,
CCO/C([O-])=N/c1c[n+](N2CCOCC2)no1,inactive,inactive,inactive,,inactive,inactive,inactive,inactive,inactive,inactive,,,,
CCN(CC)CCNC(=O)c1cc(S(C)(=O)=O)ccc1OC,inactive,inactive,inactive,,inactive,inactive,inactive,inactive,inactive,inactive,,,,
Cc1ccc(/C(=C\CN2CCCC2)c2ccccn2)cc1,inactive,inactive,,inactive,inactive,inactive,inactive,inactive,inactive,inactive,,,,
CN(C(=O)CCCOc1ccc2[nH]c(=O)ccc2c1)C1CCCCC1,inactive,inactive,,inactive,inactive,inactive,inactive,inactive,inactive,inactive,,,,
CN(C)CCN(Cc1cccs1)c1ccccn1,inactive,inactive,,inactive,inactive,inactive,inactive,inactive,inactive,inactive,,,,
CN1CCN(CC(=O)N2c3ccccc3C(=O)Nc3cccnc32)CC1,inactive,inactive,inactive,,inactive,inactive,,,,,4.32% [at 4.81 µM],1.05% [at 4.84 µM],3.45% [at 4.84 µM],5.45% [at 4.84 µM]
NCCCNCCSP(=O)(O)O,inactive,inactive,,inactive,inactive,inactive,,,,,10.8% [at 9.17 µM],0.0744% [at 9.22 µM],14.1% [at 9.22 µM],5.74% [at 9.22 µM]
CCCOc1ccccc1-c1nc2n[nH]nc2c(=O)[nH]1,inactive,inactive,,inactive,inactive,inactive,inactive,inactive,inactive,inactive,,,,
CN=C(NC#N)NCCSCc1nc[nH]c1C,inactive,inactive,,inactive,inactive,inactive,inactive,inactive,inactive,,,,,
O=C1CC2(CCCC2)CC(=O)N1CCCCN1CCN(c2ncccn2)CC1,inactive,inactive,,inactive,inactive,inactive,inactive,inactive,inactive,inactive,,,,
COC(=O)[C@@H](N)Cc1ccc(O)c(O)c1,inactive,inactive,,inactive,inactive,inactive,inactive,inactive,inactive,,,,,
Cc1nc2ccccn2c(=O)c1CCN1CCC(C(=O)c2ccc(F)cc2)CC1,inactive,inactive,inactive,,inactive,inactive,inactive,inactive,,inactive,,,,
Nc1nc(N)c2nc(-c3ccccc3)c(N)nc2n1,inactive,inactive,inactive,,inactive,inactive,7.45 µM (active),6.68 µM (active),,,,,,
Cc1ccc(S(=O)(=O)NC(=O)NN2CCCCCC2)cc1,inactive,inactive,,inactive,inactive,inactive,inactive,inactive,inactive,inactive,,,,
CC1=C(C)C(=O)C(CCCCC#CCCCC#CCO)=C(C)C1=O,inactive,inactive,inactive,,inactive,inactive,inactive,inactive,,inactive,,,,
COCCOC(=O)C1=C(C)NC(C)=C(C(=O)OC(C)C)C1c1cccc([N+](=O)[O-])c1 (centres undefined),inactive,inactive,inactive,,inactive,inactive,inactive,,,,,,,
C[C@]12CCC(=O)C=C1CC[C@@H]1[C@@H]2CC[C@@]2(C)[C@H]1CC[C@]2(O)C(=O)CO,inactive,inactive,,inactive,inactive,inactive,inactive,inactive,inactive,inactive,,,,
CCOC(=O)C1=C(C)NC(C)=C(C(=O)OC)C1c1cccc([N+](=O)[O-])c1 (centres undefined),inactive,inactive,inactive,,inactive,inactive,inactive,inactive,inactive,inactive,,,,
